Data published in PubChem BioAssay AID743279 (National Center for Advancing Translational Sciences (NCATS), 2014).
The campaign covered roughly 360,000 compounds. About 17,000 (4.7%) were called active. Roughly 5% stayed inconclusive and do not appear here. Rule as the data show it: active = activity change below about -50%; inconclusive = mostly about -30% to -49%; inactive = weaker than that. This excerpt belongs to a sample that is enriched for actives.

assay: qHTS for Inhibitors of Inflammasome Signaling: IL-1-beta AlphaLISA Primary Screen; conditions: THP-1 LPS/ATP IL-1B secretion, 16 h; at 57.5 µM, hits give low values
Procedure, shortened: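 Secreted IL-1B measured by AlphaLISA bead assay after 16 h compound exposure of THP-1 cells; compounds (final up to 57.5 uM) added 1 h before LPS (250 ng/mL) and ATP (1.25 mM) stimulation; lower signal means less secretion.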
% is scaled to controls: 0 for no effect and ±100 for the full control effect.

Activity change, inactive:
Cc1c(C(=O)Nc2ccccc2)sc2nc3n(c(=O)c12)CCCCC3 -7.47%
CCCC(=O)N1CCC1(C)C(=O)NS(=O)(=O)c1ccc(Cl)cc1 (stereo not given) 26%
COc1ccc(CNC(=O)Cc2ccc(-c3ccccc3)cc2)cc1OC 0.934%
CCN(CC)C(=O)C1=C(C)N(Cc2ccc(OC)cc2)C(=O)C(CC(=O)NCc2ccco2)C1 (stereo not given) -25.2%
O=S1(=O)CSCS(=O)(=O)C1 -18.2%
COc1cccc(C(O)c2ncc(-c3ccc4ccccc4c3)[nH]2)c1 (stereo not given) 18.2%
Cc1ccccc1OS(=O)(=O)c1cccc([N+](=O)[O-])c1 27.3%
O=C(Nc1nnc([C@H]2C[C@H](O)[C@@H](CO)O2)s1)c1cccc(Cl)c1 25.3%
CCc1ccccc1OCC(=O)Nc1nnc(C2CC2)s1 -16.9%
COC(=O)c1ccc2nc(-c3ccccc3)c(Cc3ccc(OC)cc3C)n2c1 -3.04%
CC(OC(=O)CNC(=O)c1ccco1)C(=O)Nc1ccc(Cl)cn1 (stereo not given) 12.3%
Cc1cc(O)ccc1NC1=CC(=O)CC(C)(C)C1 -0.895%
Cc1ccnc(SC2CC(=O)N(c3ccccc3)C2=O)n1 (stereo not given) -12.7%
O=C(COC(=O)c1ccc([N+](=O)[O-])cc1Cl)NC(=O)c1ccccc1 0.699%
CN(C)C(=O)CCc1ccc2c3c([nH]c2c1)[C@]1(CCc2ccccc2)[C@@H](C(=O)N2CCCCC2)C[C@H](CC(=O)NCCC2=CCCCC2)C(=O)N1CC3 -14.8%
COC(=O)c1ccc(C23CC4(C2)[C@H](CN(Cc2cccnc2)[C@@H]4c2ccccc2)C3c2ccc(Cl)nc2)cc1 (stereo not given in full) 24%
CCCOc1ccc(C(=O)CCC(=O)OC(C)C(=O)Nc2ccc(NC(C)=O)cc2)cc1 (stereo not given) 10.1%
Cc1ccc(NC(=O)O/N=C/c2cccc([N+](=O)[O-])c2)cc1 -1.61%
CCOC(=O)N1CCN(C(=O)CSc2nc(=O)n3cccc(C)c3n2)CC1 -6.68%
CC1CCCCC12NC(=O)N(CC(=O)Nc1ccc(S(=O)(=O)Nc3ncccn3)cc1)C2=O (stereo not given) -5.14%
COc1ccc(/C=C/C(=O)Nc2c(C)nn(C)c2C)cc1COc1ccc(Br)cc1 -24.2%
COc1ccc(C2(O)C(=O)Nc3ccccc32)cc1 (stereo not given) 16%
S=C(Nc1ccc(Cl)cc1Cl)N1CCCC1 -2.45%
C[C@@H]1CN([C@@H](C)CO)C(=O)c2cc(NS(C)(=O)=O)ccc2O[C@@H](C)CCCCO[C@H]1CN(C)C(=O)Nc1ccc2c(c1)OCO2 -2.98%
COc1cc([C@H](Cc2ccccc2)NC(C)=O)oc(=O)c1 22.9%
COc1ccc(Cn2c(=O)oc3ccccc32)cc1 -4.96%
O=C(Nc1ccc(N2C(=O)c3cccc4cccc(c34)C2=O)cc1)c1ccc(N2CCCCC2)c([N+](=O)[O-])c1 -6.25%
Cc1cc(N2CCN(C)CC2)nc2ccc(NC(=S)N3CCOCC3)cc12 -0.695%
CCOC(=O)CCCNC(=O)COC(=O)/C=C/c1ccc2c(c1)OCO2 -11.7%
C=CCn1c(SCC(=O)CC(=O)OCC)nc2cc(C(=O)N3CCC(C(N)=O)CC3)ccc2c1=O -3.87%
CC(Sc1nc2c([nH]c3ccccc32)c(=O)n1C)c1ccccc1 (stereo not given) 27.7%
Clc1ncn(CCOc2ccccc2)c1Cl -9.73%
COc1cccc(-c2nc3nc(C)cc(C)n3c2NC2CCCCC2)c1 8.2%
O=C(CCc1nc2ccccc2c(=O)[nH]1)OCC(=O)c1cccc(Cl)c1 0%
COc1ccc(S(=O)(=O)N2CCN(C)CC2)c(C)c1 -5.01%
CC(=O)Nc1ccc(-c2cn3cccnc3n2)cc1 -2.21%
NC(CSC(c1ccccc1)(c1ccccc1)c1ccc(-c2ccccc2)cc1)C(=O)O (stereo not given) 1.83%
CC(C=Cc1ccccc1)=NNS(=O)(=O)c1ccc([N+](=O)[O-])cc1 -3.19%
CC1(C)CC(=O)C2=C(C1)N=C1SCCC(=O)N1C2c1ccc(C(F)(F)F)cc1 (stereo not given) 0.519%
COC(=O)c1ccc(Oc2nc(NC(C)C)nc(SC)n2)cc1 19.1%
O=S1(=O)CCOC[C@H](Cc2ccccc2)N1Cc1ccccc1Br -7.15%
CCCCNC(=O)CN1C(=O)NC(Cc2ccccc2)(Cc2ccccc2)C1=O 4.67%
CC(=O)Nc1ccc(Nc2cc(C)nc(Nc3ccc(NC(C)=O)cc3)n2)cc1 0.0358%
Cc1ccc(C=O)c([B-](F)(F)F)c1 5.57%
C/C(=N/N1CCN(Cc2cccc3ccccc23)CC1)c1cccnc1 0%
Cc1csc(NC(=O)C2CCN(S(=O)(=O)c3ccccc3)CC2)n1 -7.33%
COc1ccc(NC(=O)C2(C)Cc3c(-c4cccc(NC(C)=O)c4)ccnc3O2)cc1OC (stereo not given) -4.57%
CC(=O)c1ccc(NC(=O)C(C)NCc2ccc(Cl)cc2)cc1 (stereo not given) -14.8%
CC(=O)NN=C(C)c1ccc(NC(=O)C2CC2)cc1 -22.8%
COc1ccc(CN2C(=O)C(CC(=O)NC3CCCCC3)CC(C(=O)N3CCOCC3)=C2C)cc1 (stereo not given) -7.47%
CC1=C(C(=O)Nc2cccc(C(=O)NCC(C)c3ccccc3)c2)SCCO1 (stereo not given) 24.1%
CCOc1ccc(S(=O)(=O)Nc2nccs2)cc1 -1.81%
CCCCn1c(N)c(N(CC(C)C)C(=O)c2ccc(Br)o2)c(=O)[nH]c1=O -3.41%
COc1cccc(-c2cc3nc(NCc4ccccc4OC)n(C)c(=O)c3s2)c1 0.83%
CC1CCCCN1CCCNC(=O)Cn1ncc2c([nH]c3ccccc32)c1=O (stereo not given) 14.3%
CCCCCC(=O)N1C[C@H](O)[C@@H](n2cc(COC(=O)c3ccccc3)nn2)C[C@@H]1c1ccc(C)cc1 -14.9%
C=CCn1nc(C(=O)OCC)cc1-c1sc(NC(=O)c2ccccc2)nc1C -29.6%
O=C1CCN(CCCc2ccccc2)CCN1CCO -16.8%
Cc1ccc2nc(-c3ccccc3)c(CC3CCCCC3)n2c1 -0.767%
COC(=O)[C@H](Cc1ccccc1)NC(=O)Nc1ccc(S(N)(=O)=O)cc1 9.1%
CC(=O)C[C@@H]1OC[C@H](CO)N1S(=O)(=O)c1ccc(C)cc1 5.63%
CC(C)(C)OC(=O)NCCCCCNC(=O)c1[nH]cnc1C(=O)Nc1nccs1 -8.09%
O=C(Nc1ccc(C(=O)N2CCOCC2)cc1)Nc1cccc(C(F)(F)F)c1 -10.3%
CC1(C(=O)NCc2ccc(F)c(F)c2)Cc2c(-c3ccc4c(c3)OCO4)ccnc2O1 (stereo not given) 46.6%
C=CCNc1cnn(-c2ccc(C)cc2)c(=O)c1Cl -16.2%
COc1ccc(NS(=O)(=O)c2ccc(N3CCOCC3)c(NC(=O)/C=C/C(=O)O)c2)cc1 12.3%
Cc1cccc(-c2cnc(C(O)c3ccc4ccccc4c3)[nH]2)c1 (stereo not given) 0%
C[C@@H]1ON(C)[C@H]2C[C@H]3c4cc(N5CCN(C)CC5)ccc4CCN3C(=O)[C@@H]12 -12.3%
Cc1ccc(C(=O)/C=C/Nc2ccc(S(=O)(=O)Nc3onc(C)c3C)cc2)cc1 31.6%
Cc1cccc(N(C(=O)c2sc(C)nc2C)C(C(=O)NCC2CCCO2)c2ccccc2)c1 (stereo not given) 17.8%
CC(C)=CCc1ccc(O)c(=O)cc1C(C)C 1.89%
COc1ccc(CNC2CCCCC2)cc1 -4.21%

Activity change, active:
Cc1cc2c(cc1C)N(Cc1ccccc1)C1=NCCCN12 -58.1%
CCCCN(C=O)c1c(CC)nc2c(OCCC3CCCCC3)cccn12 -56.6%
O=C1/C(=C/c2ccc(F)cc2)SC(=S)N1CCCC(=O)N1CCCCC1CCO (stereo not given) -86.6%
C[C@@H]1CCCCO[C@H](CN(C)Cc2ccccc2)[C@@H](C)CN([C@H](C)CO)C(=O)c2cc(NS(=O)(=O)c3ccc(Cl)cc3)ccc2O1 -50.8%
c1ccc2c(c1)nnn2-c1ccncc1 -56.6%
C[C@@H]1C[C@@H]2O[C@H]2/C=C\C=C\C(=O)Cc2c(Cl)c(O)cc(O)c2C(=O)O1 -108%
COCCNc1cc(-c2ccccc2)nc2cc(-c3cccc(F)c3)nn12 -67.2%
O=C(NNc1c2ccccc2nc2ccccc12)c1cc2ccccc2cc1O -60.2%
COc1ccc(-c2nc3cnccn3c2NC(C)(C)CC(C)(C)C)cc1O -71.3%
C/C(=N\Nc1nc2ccccc2[nH]1)c1cccs1 -66.3%
O=C(O)c1ccccc1N=N/C(=N/Nc1cc(S(=O)(=O)O)ccc1O)c1ccccc1 -57.4%
Cc1ccc(NC(=O)c2cc([N+](=O)[O-])ccc2Cl)c(O)c1 -76%
CCN(CC)C(=O)c1sc2nc(-c3ccccc3)ccc2c1N -57.4%
COc1ccc2sc(N(CCCN(C)C)C(=O)c3ccc(S(=O)(=O)N(C)C4CCCCC4)cc3)nc2c1 -72.4%
CC(C)N(C(=O)[C@H]1C[C@H](CC(=O)NCCC2=CCCCC2)C(=O)N2CCc3c([nH]c4cc(CCC(=O)N(C)C)ccc34)[C@]12C)C(C)C -51.9%
CCN(CC)CCCNC(=O)c1cc2c(=O)[nH]c3ccc(C)cc3c2s1 -65.6%
CC(C)(C)CC(C)(C)NCC(O)COCCOc1ccc(Br)cc1 (stereo not given) -99.4%
O=[N+]([O-])c1ccccc1S(=O)(=O)Nc1cccc2cccnc12 -99.8%
